{
  "source": "paper PMC4336329",
  "about": "(PLoS ONE, 2015)",
  "note": "Among all 310,000 compounds or so, about 14,000 (4.5%) showed an effect of 50% or more. The effect is printed as a negative number. Shown is part of a subset that was picked to be rich in strong results.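 Note: peak tail current of the secondary pulse compared with the same well before compound.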",
  "data": [
    {"target": "human ether-à-go-go-related gene (hERG) potassium channel (human, UniProt Q12809)", "sequence (Q12809 whole entry, looked up)": "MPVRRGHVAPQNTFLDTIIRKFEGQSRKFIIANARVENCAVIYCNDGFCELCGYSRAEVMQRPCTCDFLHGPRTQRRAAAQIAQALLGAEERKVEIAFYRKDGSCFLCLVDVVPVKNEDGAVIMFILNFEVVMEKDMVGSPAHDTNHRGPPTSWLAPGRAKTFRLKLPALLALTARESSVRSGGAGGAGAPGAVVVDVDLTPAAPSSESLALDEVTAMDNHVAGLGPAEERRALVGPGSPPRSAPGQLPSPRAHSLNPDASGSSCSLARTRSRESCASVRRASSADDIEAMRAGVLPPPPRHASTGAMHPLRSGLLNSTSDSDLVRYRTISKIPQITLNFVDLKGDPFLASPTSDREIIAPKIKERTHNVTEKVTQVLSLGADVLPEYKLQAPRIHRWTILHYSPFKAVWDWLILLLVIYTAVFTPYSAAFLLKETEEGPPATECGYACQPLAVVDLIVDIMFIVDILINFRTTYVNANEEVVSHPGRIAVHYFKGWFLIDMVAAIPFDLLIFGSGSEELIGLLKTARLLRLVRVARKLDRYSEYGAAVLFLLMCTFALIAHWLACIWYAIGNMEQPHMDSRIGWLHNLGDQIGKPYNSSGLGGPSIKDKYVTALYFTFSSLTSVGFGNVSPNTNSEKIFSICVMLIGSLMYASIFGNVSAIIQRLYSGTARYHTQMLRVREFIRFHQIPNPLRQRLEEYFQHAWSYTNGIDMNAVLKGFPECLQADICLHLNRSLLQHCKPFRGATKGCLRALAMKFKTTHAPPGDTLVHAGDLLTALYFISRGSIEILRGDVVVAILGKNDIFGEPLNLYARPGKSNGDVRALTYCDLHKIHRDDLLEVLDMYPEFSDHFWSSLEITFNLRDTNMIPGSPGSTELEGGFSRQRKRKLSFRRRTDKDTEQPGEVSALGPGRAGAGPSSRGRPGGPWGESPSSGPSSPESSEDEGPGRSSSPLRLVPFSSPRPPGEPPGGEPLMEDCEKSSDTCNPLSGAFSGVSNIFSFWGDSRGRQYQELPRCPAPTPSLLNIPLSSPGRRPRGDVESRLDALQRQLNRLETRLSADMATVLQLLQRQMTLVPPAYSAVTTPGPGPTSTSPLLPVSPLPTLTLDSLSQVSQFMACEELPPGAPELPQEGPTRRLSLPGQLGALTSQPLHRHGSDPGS", "experiment": "primary screen, population patch clamp on CHO cells stably expressing hERG; higher = less effect of the substance", "units": {"hERG current change (%, negative = inhibition) at 10uM": "%"}, "values": [
      {"smiles": "Cc1cc(C(F)F)n2nc(C(=O)Nc3ccc(F)cc3F)nc2n1", "hERG current change (%, negative = inhibition) at 10uM": -2.95},
      {"smiles": "CC(C)CCOc1ccc(NC(=O)C2OC3OC(C)(C)OC3C3OC(C)(C)OC23)cc1", "note": "(stereo not drawn)", "hERG current change (%, negative = inhibition) at 10uM": 20.5},
      {"smiles": "COc1cc2c(c(O)c1OC)C(=O)C(OC)CCC2", "note": "(stereo not drawn)", "hERG current change (%, negative = inhibition) at 10uM": -3.32},
      {"smiles": "CCOCCCn1c(SCC(=O)NCc2ccco2)nc2c(sc3ccccc32)c1=O", "hERG current change (%, negative = inhibition) at 10uM": -27.6},
      {"smiles": "O=C(NCCCO)C(=O)Nc1cc2c3c(c1)CCN3C(=O)CC2", "hERG current change (%, negative = inhibition) at 10uM": 11.8},
      {"smiles": "CCOCCCNC(=O)C(C)NS(=O)(=O)c1ccc(C)cc1", "note": "(stereo not drawn)", "hERG current change (%, negative = inhibition) at 10uM": 4.29},
      {"smiles": "NC(=O)COC(=O)c1ccc(Cl)c(S(=O)(=O)N2CCCCCC2)c1", "hERG current change (%, negative = inhibition) at 10uM": -4.36},
      {"smiles": "O=C(CNC(=O)OCc1ccccc1)NC1CCCCCCC1", "hERG current change (%, negative = inhibition) at 10uM": -2.67},
      {"smiles": "CCN(CC)CCOC(=O)C1(c2ccc(OC)c(OC)c2)CCCC1.Cl", "hERG current change (%, negative = inhibition) at 10uM": -16.9},
      {"smiles": "CCc1cc(=O)oc2cc(C)cc(OC(C)C(=O)NCC(O)c3ccccc3)c12", "note": "(stereo not drawn)", "hERG current change (%, negative = inhibition) at 10uM": 4.7},
      {"smiles": "O=C(Cn1c2ccccc2c2nc3n(c(=O)c21)CCS3)Nc1ccccc1C(F)(F)F", "hERG current change (%, negative = inhibition) at 10uM": 15.1},
      {"smiles": "C[n+]1c2n(c3ccccc31)N=C(c1ccc(-c3ccccc3)cc1)CS2.[Br-]", "hERG current change (%, negative = inhibition) at 10uM": -79.7},
      {"smiles": "Cn1c(SCC(=O)Nc2ccccc2F)nc2c(c1=O)SCC2", "hERG current change (%, negative = inhibition) at 10uM": -9.41},
      {"smiles": "CC(C)c1ccc(OCC(O)CNC(C)c2ccccc2)cc1.Cl", "note": "(stereo not drawn)", "hERG current change (%, negative = inhibition) at 10uM": -65.3},
      {"smiles": "CCc1ccc(NC(=O)c2sccc2-n2cccc2)cc1", "hERG current change (%, negative = inhibition) at 10uM": -7.29},
      {"smiles": "COCCNC(=O)CCc1c(C)nc2c(c(C)nn2-c2ccc(C)c(C)c2)c1C", "hERG current change (%, negative = inhibition) at 10uM": -3.85},
      {"smiles": "CCC(=O)N(CCc1ccccc1C)Cc1cc2ccc(C)cc2[nH]c1=O", "hERG current change (%, negative = inhibition) at 10uM": 9.02},
      {"smiles": "CCN1C(=O)/C(=C/N(C)c2ccccc2)OC1=S", "hERG current change (%, negative = inhibition) at 10uM": -8.25},
      {"smiles": "COc1nc(N=C(N)N)nc2c(C)cccc12", "hERG current change (%, negative = inhibition) at 10uM": -2.93},
      {"smiles": "CSc1ccc(CN(C)CC(=O)N(C)CC(=O)Nc2ccccc2Br)cc1", "hERG current change (%, negative = inhibition) at 10uM": -56.9},
      {"smiles": "CN(C)CCN(C(=O)CN1C(=O)c2ccccc2C1=O)c1nc2cc3c(cc2s1)OCCO3.Cl", "hERG current change (%, negative = inhibition) at 10uM": -53.8},
      {"smiles": "CC(=O)Nc1sc2c(c1CN1CCN(c3ccc(F)cc3)CC1)CCCC2", "hERG current change (%, negative = inhibition) at 10uM": -6.73},
      {"smiles": "O=S(=O)(Nc1cccc2ccccc12)c1cccc2nonc12", "hERG current change (%, negative = inhibition) at 10uM": 3.98},
      {"smiles": "CSc1nc(NCc2ccco2)c2c3c(sc2n1)CN(C)CC3", "hERG current change (%, negative = inhibition) at 10uM": -75},
      {"smiles": "CC(C)CN(CC(C)C)C(=O)CN1c2cccc3cccc(c23)S1(=O)=O", "hERG current change (%, negative = inhibition) at 10uM": 18.1},
      {"smiles": "COC(=O)c1ccc(NC(=O)CSCc2ccccc2)cc1", "hERG current change (%, negative = inhibition) at 10uM": -13.8},
      {"smiles": "Cc1cccc(NC(=O)CN(C)CC(=O)NC(c2ccccc2)c2ccccc2)c1C", "hERG current change (%, negative = inhibition) at 10uM": -30.5},
      {"smiles": "CC(C)CC(=O)C(=O)[O-].[Na+]", "hERG current change (%, negative = inhibition) at 10uM": -0.864},
      {"smiles": "CCCCC1=CC2=CC(=O)C(C)(OC(=O)CC)C(=O)C2=CN1Cc1ccccc1", "note": "(stereo not drawn)", "hERG current change (%, negative = inhibition) at 10uM": -42.9},
      {"smiles": "CCCn1cnc2c(=S)nc(N)[nH]c21", "hERG current change (%, negative = inhibition) at 10uM": 16.3},
      {"smiles": "O=C(OCc1ccc(Br)cc1)c1cccnc1", "hERG current change (%, negative = inhibition) at 10uM": -5.96},
      {"smiles": "CCn1cc(SCC(=O)Nc2cc(C)on2)c2ccccc21", "hERG current change (%, negative = inhibition) at 10uM": 7.98},
      {"smiles": "COc1cccc(NC(=O)c2cc([N+](=O)[O-])ccc2N2CCN(C)CC2)c1", "hERG current change (%, negative = inhibition) at 10uM": -57.7},
      {"smiles": "COc1ccc(CN2CCC(C(=O)c3ccc(F)cc3)CC2)cc1", "hERG current change (%, negative = inhibition) at 10uM": -78.4},
      {"smiles": "C=C(C)COc1ccc2c(C)c(CCC(=O)N3C[C@H]4C[C@@H](C3)c3cccc(=O)n3C4)c(=O)oc2c1", "hERG current change (%, negative = inhibition) at 10uM": -60.4},
      {"smiles": "O=P1(Nc2cccnc2)COc2ccccc2OC1", "hERG current change (%, negative = inhibition) at 10uM": 30.6},
      {"smiles": "COc1cc(OC)cc(C(=O)N2CCC(N3CCN(c4ccccc4)CC3)CC2)c1", "hERG current change (%, negative = inhibition) at 10uM": -26.9},
      {"smiles": "NC(=O)c1ccccc1NCC(=O)c1ccc(Cl)cc1", "hERG current change (%, negative = inhibition) at 10uM": 16.4},
      {"smiles": "COC(=O)C1CCN(CCCOc2ccc(CN3CCN(c4ccc([N+](=O)[O-])cc4)CC3)cc2)CC1", "hERG current change (%, negative = inhibition) at 10uM": -74.3},
      {"smiles": "O=C(Nc1cccc(S(=O)(=O)N2CCCC2)c1)c1ccccc1OC(F)F", "hERG current change (%, negative = inhibition) at 10uM": -13.7},
      {"smiles": "O=C(OCC(=O)c1ccccc1Cl)c1cnccn1", "hERG current change (%, negative = inhibition) at 10uM": -0.611},
      {"smiles": "Cc1cc(Cl)c(S(=O)(=O)NC2CCCC2)cc1OCC(=O)NC1CCCCC1", "hERG current change (%, negative = inhibition) at 10uM": -7.18}
    ]}
  ]
}
